Results published in the supplement of paper PMC6607015.
Counter-ions that a name gives are not always drawn.

Columns and labels:
Conditions in all cases: compound concentration in added solution (µM; 5 µl added to 20 µl cells): 10; 18 h
A431 [1] = experiment: LBPA endosome anti-LBPA integrated intensity (sum per cell), Z-score; higher = more LBPA staining
Outline: (§1)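 The data are Z-scores, normalised in AcuityXpress, of integrated LBPA or filipin intensity in each cell, either whole-cell or restricted to LBPA endosomes. HeLa MZ or A431 cells, 3,500 per well in 20 µl, were seeded onto 5 µl of 10 µM compound solution in duplicate 384-well plates and incubated 18 h. Fixed cells were stained and imaged, with intensities extracted by MetaXpress segmentation.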

HeLa MZ [2] = experiment: as above
Outline: as §1

A431 [3] = experiment: whole-cell filipin (free cholesterol) integrated intensity, Z-score; higher = more cholesterol staining
Outline: as §1

HeLa MZ [4] = experiment: as above
Outline: as §1

A431 [5] = experiment: filipin (cholesterol) integrated intensity within LBPA endosomes, Z-score; higher = more cholesterol in LBPA endosomes
Outline: as §1

HeLa MZ [6] = experiment: as above
Outline: as §1

Structure (SMILES) | LBPA endosome anti-LBPA integrated intensity (z-score) (A431 [1]) | LBPA endosome anti-LBPA integrated intensity (z-score) (HeLa MZ [2]) | whole-cell filipin (z-score) (A431 [3]) | whole-cell filipin (z-score) (HeLa MZ [4]) | filipin (z-score) (A431 [5]) | filipin (z-score) (HeLa MZ [6])
C#C[C@]1(O)CC[C@H]2[C@@H]3CCC4=CC(=O)CCC4=C3C=C[C@@]21CC [Gestrinone] | -0.489 | -0.347 | 0.15 | 0.634 | -0.436 | -0.437
C[N+]1(C)[C@@H]2CC[C@H]1C[C@@H](OC(=O)C(CO)c1ccccc1)C2 (some centres undefined) [Methylatropine nitrate] | -0.382 | 0.224 | -0.241 | 0.542 | -0.375 | -0.173
NCCc1c[nH]c2ccc(O)cc12 [Serotonin hydrochloride] | -0.716 | -1.58 | -1.04 | -1.21 | -0.627 | -0.624
CCCCCC[C@H]1C(=O)O[C@H](C)[C@H](NC(=O)c2cccc(NC=O)c2O)C(=O)O[C@@H](C)[C@@H]1OC(=O)CC(C)C [Antimycin A] | -0.868 | -0.65 | -0.217 | -0.804 | -0.854 | -0.994
CCC1(CC)C(=O)C=CNC1=O [Pyrithyldione] | -0.626 | -1.42 | -0.51 | -0.44 | -0.527 | -0.593
C=CCN1CC[C@]23c4c5ccc(O)c4O[C@H]2C(=O)CC[C@@]3(O)[C@H]1C5 [Naloxone hydrochloride] | -0.497 | -0.128 | -0.72 | -1.07 | -0.454 | -0.503
CN(C)C(=O)Oc1cc(OC(=O)N(C)C)cc(C(O)CNC(C)(C)C)c1 (centres undefined) [Bambuterol hydrochloride] | -0.585 | -0.352 | -0.328 | -0.434 | -0.64 | -0.586
CN1CCC2(C)c3cc(O)ccc3N(C)C12 (single isomer, unassigned; (-)) [(-)-Eseroline fumarate salt] | -0.298 | 0.682 | 0.444 | -0.261 | -0.415 | -0.33
C1CCc2nnnn2CC1 [Pentylenetetrazole] | -0.641 | -1.19 | -0.85 | -0.876 | -0.452 | -0.614
COP(=O)(OC)C(O)C(Cl)(Cl)Cl (centres undefined) [Trichlorfon] | -0.479 | -0.711 | -1.16 | -1.48 | -0.56 | -0.592
CCC1(C)CC(=O)NC(=O)C1 [Bemegride] | -0.67 | -1.05 | -0.832 | -0.492 | -0.547 | -0.434
CCCN1C[C@H](CSC)C[C@@H]2c3cccc4[nH]cc(c34)C[C@H]21 [Pergolide mesylate] | 2.35 | 1.89 | -0.261 | -0.788 | 0.495 | 0.499
CC(=O)OCC(=O)[C@H]1CC[C@H]2[C@@H]3CC[C@H]4C[C@H](O)CC[C@]4(C)[C@H]3C(=O)C[C@]12C [Alfadolone acetate] | 0.719 | 1.43 | 0.996 | 0.815 | 0.478 | 0.736
CNC(=O)Oc1ccc2c(c1)[C@]1(C)CCN(C)[C@@H]1N2C [Eserine sulfate, physostigmine sulfate] | -0.59 | -0.404 | -0.783 | -0.229 | -0.479 | -0.36
CC1OC(OC2/C=C/C=C/C=C/C=C/CC/C=C/C=C/[C@H](C)[C@@H](O)[C@@H](C)[C@H](C)OC(=O)CC(O)CC(O)CC(O)CCC(O)C(O)C[C@]3(O)CC(O)C(C(=O)O)C(C2)O3)C(O)C(N)C1O (some centres undefined) [Nystatine] | -0.00963 | 0.129 | 0.146 | 0.0497 | -0.136 | -0.223
C[C@@]12N[C@@H](Cc3ccccc31)c1ccccc12 [(-)-MK 801 hydrogen maleate] | -0.405 | 0.615 | -0.428 | -0.298 | -0.407 | -0.347
NCC(O)c1ccc(O)cc1 (racemic) [(+,-)-Octopamine hydrochloride] | -0.262 | 0.0629 | -0.464 | -0.485 | -0.407 | -0.291
O=c1[nH]c2ccccc2n1CCCN1CCC(n2c(=O)[nH]c3cc(Cl)ccc32)CC1 [Domperidone] | 2.25 | 1.92 | 2.16 | 2.38 | 2.09 | 2.01
CN1C[C@H](CNC(=O)OCc2ccccc2)C[C@@H]2c3cccc4c3c(cn4C)C[C@H]21 [Metergoline] | 3.11 | 1.47 | 1.11 | 1.28 | 4.03 | 4.18
CCN(C)C(=O)Oc1cccc([C@H](C)N(C)C)c1 [Rivastigmine] | -0.438 | -0.457 | 0.162 | 1.82 | -0.375 | -0.164
CC(C)[N+](C)(CCC(C(N)=O)(c1ccccc1)c1ccccc1)C(C)C [Isopropamide iodide] | -0.212 | 0.0469 | 0.00888 | -0.577 | -0.389 | -0.451
O=[N+]([O-])c1cc([As](=O)(O)O)ccc1O [Roxarsone] | -0.422 | -1.01 | 0.39 | 0.562 | -0.281 | -0.327
Cc1cc(C(C#N)c2ccc(Cl)cc2)c(Cl)cc1NC(=O)c1cc(I)cc(I)c1O (centres undefined) [Closantel] | -0.54 | -1 | -0.93 | -0.632 | -0.512 | -0.663
CC(N)C(O)c1ccccc1 (centres undefined) [Phenylpropanolamine hydrochloride] | -0.541 | -1.1 | -0.689 | -0.0866 | -0.502 | -0.451
